# Data published in PubChem BioAssay AID1159580 (chemical genetic matrix, 2015).
# In all, about 5,500 compounds went through this assay and about 2,000 (36%) were called active. Not shown: some 18% with an inconclusive outcome. The list shows a part of the results. Values without a mark were called inactive. Cut-off read from the data, not from the text of the source: active = normalized growth mostly below about 0.91 (no sharp cut-off); inconclusive = no clear call, values can overlap the other calls; inactive = mostly above about 0.92.
# Experiment: chemical genetic growth profiling, strain panel (AID 1159580);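 note: tested at 20 µM; growth read once vehicle control cultures reached saturation at 30 °C; 1 = growth at the plate median or of vehicle wells; lower values mean less growth of the strain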
# Details: S. cerevisiae deletion strains, growth OD
# [1] = locus YAR019C, strain CDC15, active compounds read low
# [2] = locus YBL105C, strain PKC1, active compounds read low
# [3] = locus YBR135W, strain CKS1, active compounds read low
# [4] = locus YBR136W, strain MEC1, active compounds read low
# [5] = locus YBR160W, strain CDC28, active compounds read low
# [6] = locus YDL017W, strain CDC7, active compounds read low
# [7] = locus YDL028C, strain MPS1, active compounds read low
# [8] = locus YDL101C, strain DUN1, active compounds read low
# [9] = locus YDL108W, strain KIN28, active compounds read low
# [10] = locus YDL132W, strain cdc53, active compounds read low
# [11] = locus YDL214C, strain PRR2, active compounds read low
# [12] = locus YDR052C, strain DBF4, active compounds read low
# [13] = locus YDR054C, strain cdc34, active compounds read low
# [14] = locus YDR226W, strain ADK1, active compounds read low
# [15] = locus YDR477W, strain SNF1, active compounds read low
# [16] = locus YER123W, strain YCK3, active compounds read low
# [17] = locus YER133W, strain GLC7, active compounds read low
# [18] = locus YFL009W, strain cdc4, active compounds read low
# [19] = locus YFL029C, strain CAK1, active compounds read low
# [20] = locus YFR003C, strain YPI1, active compounds read low
# [21] = locus YFR019W, strain FAB1, active compounds read low
# [22] = locus YFR028C, strain CDC14, active compounds read low
# [23] = locus YGR040W, strain KSS1, active compounds read low
# [24] = locus YGR052W, strain FMP48, active compounds read low
# [25] = locus YGR092W, strain DBF2, active compounds read low
# [26] = locus YHR030C, strain SLT2, active compounds read low
# [27] = locus YHR079C, strain IRE1, active compounds read low
# [28] = locus YHR082C, strain KSP1, active compounds read low
# [29] = locus YHR205W, strain SCH9, active compounds read low
# [30] = locus YIL147C, strain SLN1, active compounds read low
# [31] = locus YJL095W, strain BCK1, active compounds read low
# [32] = locus YJL128C, strain PBS2, active compounds read low
# [33] = locus YJL157C, strain FAR1, active compounds read low
# [34] = locus YJR016C, strain ILV3, active compounds read low
# [35] = locus YJR066W, strain TOR1 (second series), active compounds read low
# [36] = locus YJR066W, strain TOR1, active compounds read low
# [37] = locus YKL048C, strain ELM1, active compounds read low
# [38] = locus YKL067W, strain YNK1, active compounds read low
# [39] = locus YKL101W, strain HSL1, active compounds read low
# [40] = locus YKL193C, strain SDS22, active compounds read low
# [41] = locus YKL203C, strain TOR2, active compounds read low
# [42] = locus YLR113W, strain HOG1, active compounds read low
# [43] = locus YLR133W, strain CKI1, active compounds read low
# [44] = locus YLR403W, strain SFP1, active compounds read low
# [45] = locus YML070W, strain DAK1, active compounds read low
# [46] = locus YMR001C, strain CDC5, active compounds read low
# [47] = locus YMR205C, strain PFK2 (second series), active compounds read low
# [48] = locus YMR277W, strain FCP1, active compounds read low
# [49] = locus YNL006W, strain LST8, active compounds read low
# [50] = locus YNL020C, strain ARK1, active compounds read low
# [51] = locus YNL161W, strain CBK1, active compounds read low
# [52] = locus YNL183C, strain NPR1, active compounds read low
# [53] = locus YNL207W, strain RIO2, active compounds read low
# [54] = locus YNL222W, strain SSU72, active compounds read low
# [55] = locus YNL307C, strain MCK1 (second series), active compounds read low
# [56] = locus YOL078W, strain AVO1, active compounds read low
# [57] = locus YOL136C, strain PFK27, active compounds read low
# [58] = locus YOR061W, strain CKA2, active compounds read low
# [59] = locus YOR119C, strain RIO1, active compounds read low
# [60] = locus YOR231W, strain MKK1, active compounds read low
# [61] = locus YOR329C, strain SCD5, active compounds read low
# [62] = locus YPL031C, strain PHO85, active compounds read low
# [63] = locus YPL153C, strain RAD53, active compounds read low
# [64] = locus YPL204W, strain HRR25, active compounds read low
# [65] = locus YPL209C, strain IPL1, active compounds read low
# [66] = locus YPL256C, strain CLN2, active compounds read low
# [67] = locus YPR025C, strain CCL1, active compounds read low
# [68] = locus YPR106W, strain ISR1, active compounds read low
# [69] = locus YPR111W, strain DBF20, active compounds read low
# [70] = strain NNK1, active compounds read low
# [71] = strain TSCII, active compounds read low
smiles,measurement,setting,value
Cc1ccc(C)n1-c1ccc(/C=C2/C(=O)Nc3ccccc32)cc1,normalized growth,[1],0.957
same,normalized growth,[2],0.973
same,normalized growth,[3],0.975
same,normalized growth,[4],0.972
same,normalized growth,[5],0.962
same,normalized growth,[6],0.971
same,normalized growth,[7],0.964
same,normalized growth,[8],0.979
same,normalized growth,[9],0.968
same,normalized growth,[10],0.974
same,normalized growth,[11],0.91
same,normalized growth,[12],0.986
same,normalized growth,[13],0.983
same,normalized growth,[14],0.968
same,normalized growth,[15],0.931
same,normalized growth,[16],0.903
same,normalized growth,[17],0.932
same,normalized growth,[18],0.947
same,normalized growth,[19],0.957
same,normalized growth,[20],0.981
same,normalized growth,[21],0.948
same,normalized growth,[22],0.976
same,normalized growth,[23],0.945
same,normalized growth,[24],0.925
same,normalized growth,[25],0.839
same,normalized growth,[26],0.662 (active)
same,normalized growth,[27],0.832
same,normalized growth,[28],0.907
same,normalized growth,[29],0.857
same,normalized growth,[30],0.97
same,normalized growth,[31],0.878
same,normalized growth,[32],0.973
same,normalized growth,[33],0.923
same,normalized growth,[34],0.972
same,normalized growth,[35],0.912
same,normalized growth,[36],0.794
same,normalized growth,[37],0.963
same,normalized growth,[38],0.887
same,normalized growth,[39],0.939
same,normalized growth,[40],0.979
same,normalized growth,[41],1.02
same,normalized growth,[42],0.837 (active)
same,normalized growth,[43],0.926
same,normalized growth,[44],0.925
same,normalized growth,[45],0.916
same,normalized growth,[46],0.97
same,normalized growth,[47],0.932
same,normalized growth,[48],0.957
same,normalized growth,[49],0.976
same,normalized growth,[50],0.936
same,normalized growth,[51],0.975
same,normalized growth,[52],0.936
same,normalized growth,[53],0.974
same,normalized growth,[54],0.978
same,normalized growth,[55],0.947
same,normalized growth,[56],0.972
same,normalized growth,[57],0.9
same,normalized growth,[58],0.932
same,normalized growth,[59],0.942
same,normalized growth,[60],0.863
same,normalized growth,[61],0.977
same,normalized growth,[62],0.931
same,normalized growth,[63],0.92
same,normalized growth,[64],0.935
same,normalized growth,[65],0.977
same,normalized growth,[66],0.855 (active)
same,normalized growth,[67],0.971
same,normalized growth,[68],0.968
same,normalized growth,[69],0.958
same,normalized growth,[70],0.959
same,normalized growth,[71],0.967
O=C1Nc2ccccc2/C1=C\c1c(Cl)cccc1Cl,normalized growth,[1],0.966
same,normalized growth,[2],0.963
same,normalized growth,[3],0.973
same,normalized growth,[4],0.974
same,normalized growth,[5],0.972
same,normalized growth,[6],0.969
same,normalized growth,[7],0.975
same,normalized growth,[8],0.964
same,normalized growth,[9],0.974
same,normalized growth,[10],0.965
same,normalized growth,[11],0.951
same,normalized growth,[12],0.975
same,normalized growth,[13],0.958
same,normalized growth,[14],0.963
same,normalized growth,[15],0.939
same,normalized growth,[16],0.945
same,normalized growth,[17],0.945
same,normalized growth,[18],0.96
same,normalized growth,[19],0.961
same,normalized growth,[20],0.969
same,normalized growth,[21],0.976
same,normalized growth,[22],0.973
same,normalized growth,[23],0.945
same,normalized growth,[24],0.981
same,normalized growth,[25],0.909
same,normalized growth,[26],0.985
same,normalized growth,[27],0.901
same,normalized growth,[28],1.03
same,normalized growth,[29],0.918
same,normalized growth,[30],0.971
same,normalized growth,[31],0.894
same,normalized growth,[32],0.915
same,normalized growth,[33],0.946
same,normalized growth,[34],0.974
same,normalized growth,[35],0.95
same,normalized growth,[36],1.04
same,normalized growth,[37],0.944
same,normalized growth,[38],0.963
same,normalized growth,[39],0.938
same,normalized growth,[40],0.968
same,normalized growth,[41],1.01
same,normalized growth,[42],0.845 (active)
same,normalized growth,[43],0.962
same,normalized growth,[44],0.928
same,normalized growth,[45],0.954
same,normalized growth,[46],0.968
same,normalized growth,[47],0.956
same,normalized growth,[48],0.965
same,normalized growth,[49],0.969
same,normalized growth,[50],0.941
same,normalized growth,[51],0.968
same,normalized growth,[52],0.989
same,normalized growth,[53],0.96
same,normalized growth,[54],0.967
same,normalized growth,[55],0.953
same,normalized growth,[56],0.963
same,normalized growth,[57],0.959
same,normalized growth,[58],0.959
same,normalized growth,[59],1.02
same,normalized growth,[60],0.953
same,normalized growth,[61],0.969
same,normalized growth,[62],0.939
same,normalized growth,[63],0.935
same,normalized growth,[64],0.926
same,normalized growth,[65],0.969
same,normalized growth,[66],0.905
same,normalized growth,[67],0.972
same,normalized growth,[68],0.954
same,normalized growth,[69],0.952
same,normalized growth,[70],0.946
same,normalized growth,[71],0.964
